Screening results (PubChem BioAssay)
Shown are actives, neighbours in structure and some others; about 3.9% of the full set was active somewhere.
esBAF inh: blocks esBAF chromatin remodeling in mouse ES cells; Bmi1-luciferase knock-in reporter, 24 h; 100% = twice the neutral-well signal; reporter increase, % at 12.5 µM; 350,000 compounds, 2% hits; AID 602393; in the data active = activation above about 40%; inconclusive = no clear call, values can overlap the other calls;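 also: 0% = median of the plate's neutral control wells and 100% = double that signal; a rise in the Bmi1 reporter signal indicates esBAF inhibition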
MITF TRPM1 HTS: increases MITF-driven TRPM1 promoter luciferase signal; SK-MEL-5 TRPM1-promoter luciferase, 24 h; % of positive control, neutral wells = 0; activation, % at 12.5 µM; 300,000 compounds, 0.75% hits; AID 588334;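 active = mean activation of at least 80% with every replicate also reaching 80%; inconclusive = mean reaches 80% but some replicate falls short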;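 also: 0% = neutral control wells and 100% = parthenolide positive control wells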
HSF1 activator: increases HSF-1 driven luciferase reporter signal; NIH3T3-HGL HSF-1 luciferase reporter, MG132, 8 h; 100% = twice DMSO control signal; activation, % at 9 µM; 300,000 compounds, 1.7% hits; AID 504408;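 active = mean replicate activation of at least 50% with a set share of replicates each reaching 50%; inconclusive = only one of those two conditions met; inactive = mean below 50% and too few replicates reaching it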;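 also: 0% = median of the neutral control wells and 100% = twice that signal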
HSF1 inhib: HSF1 inhibition; AID 2098; 300,000 compounds, 0.77% hits; NIH3T3-HGL HSE-luciferase, MG132-induced, luminescence 8 h; stronger effect = lower value; activity change, negative = inhibition, % at 7.5 µM (by protocol);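 active = more than half of replicate wells show activity change below -50%, luminescence cut by over half; inconclusive = some wells, but at most half, below -50%; inactive = no replicate well below -50%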;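 also: luciferase reports HSF-1 transcriptional activity via heat shock element; 0% = median of DMSO wells and -100% = zero luminescence signal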
Wnt bcat act: activates Wnt/beta-catenin signaling in a reporter cell assay. 300,000 compounds, 1.2% hits. activation, % at 9.35 µM. activator, plate reader. AID 743398; in the data active = activation above about 30%, passing the limit was not always enough; inconclusive = no clear call, values can overlap the other calls;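 also: 0% = neutral control wells and 100% = positive control wells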
esBAF Ring1 qPCR: confirmation of esBAF inhibitors: Ring1 de-repression in mouse ESCs | shares compounds with esBAF inh | 550 tested, under 10 active | mouse ESC E14, Ring1 mRNA RT-qPCR fold change | fold change at 33 µM;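 active = Ring1 gene expression raised more than 2-fold over untreated cells in both replicates at either tested dose; inconclusive = only one replicate above 2-fold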;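 also: Ring1 transcript normalised to actin housekeeping signal by TaqMan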
Fgf4 repress: represses Fgf4 in mouse ESCs, confirming esBAF inhibition; 550 compounds, 4% hits; mouse ESC E14, Fgf4 mRNA qPCR fold change; stronger effect = lower value; Fgf4 expression fold change at 33 µM; shares compounds with esBAF inh;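 active = Fgf4 expression under 0.8 fold of control in both repeat measurements at one or both tested doses; inconclusive = under 0.8 fold in just a single repeat measurement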;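 also: Fgf4 transcript normalised to actin in duplex TaqMan qPCR; cells exposed to compound for 24 h before lysis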
Bmi1 derepress: confirmation of esBAF inhibitors: Bmi1 de-repression in mouse ESCs; shares compounds with esBAF inh; mouse ESE14 ES cells, Bmi1 mRNA qPCR fold; stronger effect = higher value; fold change at 33 µM; 550 tested, under 10 active;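 active = Bmi1 expression fold change above 6 at either tested concentration, seen in replicate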;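 also: higher fold means more Bmi1 de-repression and stronger esBAF inhibition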
A549 cytotox: kills or reduces viability of A549 cells | shares compounds with esBAF inh | A549 cytotoxicity, plate reader | cell viability change % (negative = cytotoxic), % at 25 µM, hits read low | 550 tested, under 10 active | AID 743188; call rule not given here
HepG2 tox SP: HepG2 cell cytotoxicity at single point. shares compounds with esBAF inh. plate reader; stronger effect = lower value. activity change, negative = inhibition, % at 25 µM. 550 compounds, 4% hits. AID 743189; in the data active = activity change below about -50%
HEK293 tox SP: HEK293 cell cytotoxicity at single point; plate reader; shares compounds with esBAF inh; 550 compounds, 3% hits; activity change, negative = inhibition, % at 25 µM, hits read low; in the data active = activity change below about -38%, passing the limit was not always enough
An asterisk follows results filed as active; ? = inconclusive; . = not tested or not shown.

SMILES | esBAF inh | MITF TRPM1 HTS | HSF1 activator | HSF1 inhib | Wnt bcat act | others
O=C(Cc1ccccc1)Nc1ccc(NC(=O)Cc2ccccc2)c(Cl)c1 | 2 | 3 | 1 | -3 | 0
NS(=O)(=O)c1cccc(NC(=O)c2cc3ccccc3o2)c1 | . | 49 | -3 | -5 | 4
COCCN(C(=O)COC(=O)/C=C/c1ccc(C(F)(F)F)cc1)c1c(N)n(Cc2ccccc2)c(=O)[nH]c1=O | 1 | -4 | -74 | -67* | -7
O=c1c2c3c(sc2nc(NCCO)n1CCc1ccccc1)CCCCC3 | 1 | -12 | 24 | 4 | -6
CCC(=O)N1[C@@H]2c3ccc(-c4ccccc4)c(=O)n3C[C@H]1[C@H](CO)[C@H]2C(=O)N1CCCCC1 | -2 | . | . | . | .
CN(c1cccc(NC(=O)c2ccc(C(C)(C)C)cc2)c1)S(C)(=O)=O | 73* | 37 | 34 | 15 | 0 | esBAF Ring1 qPCR=1.2;Fgf4 repress=0.82;Bmi1 derepress=2.3;A549 cytotox=11;HepG2 tox SP=-23;HEK293 tox SP=-43
CC(C)(C)c1nnc(NC(=O)COc2ccc3c(c2)OCO3)s1 | 69* | 85* | -29 | -13 | -2
CC(C)(C)C(=O)NC(=S)NNC(=O)c1sc2ccccc2c1Cl | . | -79 | -75 | -69* | .
CC(C)c1ccc(NC(=O)c2cccnc2)cc1 | 85* | 91* | 27 | 13 | . | esBAF Ring1 qPCR=1.1;Fgf4 repress=0.81;Bmi1 derepress=1.6;A549 cytotox=-1;HepG2 tox SP=-27;HEK293 tox SP=5
C[C@H]1CN([C@@H](C)CO)C(=O)CCCn2nncc2CO[C@@H]1CN(C)Cc1ccc2c(c1)OCCN2C | -3 | . | . | . | .
CCn1c2ccccc2c2cc(NC(=O)N3CCCCC3)ccc21 | 96* | . | . | . | 4 | esBAF Ring1 qPCR=1.1;Fgf4 repress=0.94;Bmi1 derepress=1.9;A549 cytotox=7;HepG2 tox SP=7;HEK293 tox SP=-1
O=C(Nc1ccccc1)c1cccc2c(-c3cccnc3)coc12 | 55* | . | . | . | -1
CC1=NN(c2nc(-c3ccc(C)cc3)cs2)C(=O)C1N=Nc1cccc(O)c1 (configuration not stated) | 5 | -7 | 21 | 7 | -2
O=C(NCC[C@@H]1CC[C@H](NS(=O)(=O)Cc2ccccc2)[C@H](CO)O1)C1CCCC1 | 2 | . | . | . | .
C[C@H](CO)N1C[C@H](C)[C@H](CN(C)CC2CC2)Oc2ccc(NS(=O)(=O)c3ccc(F)cc3)cc2C1=O | -2 | . | . | . | .
C[C@H]1CN([C@@H](C)CO)C(=O)c2cc(NC(=O)C3CCCCC3)ccc2O[C@H]1CN(C)C(=O)Nc1cccc2ccccc12 | -6 | . | . | . | .
O=C(O)c1cccc(N/N=C/c2ccc(F)c(F)c2)c1 | 31 | -15 | -10 | -15 | -4
CN(C)c1ccc(C=NN2CCCCCC2)cc1 | 75* | 56 | . | . | -3 | esBAF Ring1 qPCR=1.2;Fgf4 repress=0.87;Bmi1 derepress=1.3;A549 cytotox=-6;HepG2 tox SP=-5;HEK293 tox SP=-4
C=CCn1c(-c2ccc(N)cc2)nc2ccccc21 | 58* | 59 | 21 | 10 | 20 | esBAF Ring1 qPCR=0.93;Fgf4 repress=1.2;Bmi1 derepress=1.2;A549 cytotox=-17;HepG2 tox SP=-1;HEK293 tox SP=-20
Cc1ccc(C2=NN3C(=O)c4ccccc4C3C2)cc1 (configuration not stated) | 39 | 31 | 24 | 9 | 39*
CO[C@@H](CN(C)Cc1cc(F)ccc1F)[C@H](C)CN([C@@H](C)CO)S(=O)(=O)c1ccc(Cl)cc1 | -1 | . | . | . | .
O=C(C1CC1)N1C[C@H]2[C@@H](c3ccccc31)[C@@H](CO)N2C(=O)c1cccc(F)c1 | 2 | . | . | . | .
Nc1nc(SCc2ccc(Cl)cc2Cl)ns1 | 30 | . | 21 | 9 | 6
Cc1cc(C)c(C)c(N=Nc2nc3ccccc3n2C)c1C | . | -22 | -2 | -19 | .
O=S(=O)(c1ccc(Cl)s1)N1CCCc2cccc(O)c21 | 84* | . | 116* | 70 | 39*
SMILES | esBAF inh | MITF TRPM1 HTS | HSF1 activator | HSF1 inhib | Wnt bcat act | others
C/C(CC(=O)Nc1ccc2c(c1)OCO2)=N\NC(=O)c1ccccc1N | . | . | 59* | 41 | ?
CC(=O)c1sc(NCc2ccc(C)cc2)nc1C | 53* | ? | 65* | 49 | 19
O=C(Cc1c(O)c2ccccc2oc1=O)c1ccc(F)cc1 | 69* | . | . | . | 28 | esBAF Ring1 qPCR=0.86;Fgf4 repress=0.93;Bmi1 derepress=1.5;A549 cytotox=-14;HepG2 tox SP=-33;HEK293 tox SP=-6
O=C(CSc1nncs1)Nc1ccc(N2CCCCC2)cc1 | 57* | 25 | . | . | 14
O=C(C[C@H]1C[C@H]2c3cc(NC(=O)C4CCC4)ccc3O[C@H]2[C@@H](CO)O1)NCc1ccccc1F | -2 | . | . | . | .
CC1(C)Cc2nc3[nH]c(=S)n(-c4ccccc4)c(=O)c3cc2CO1 | -4 | 10 | -72 | -62* | .
O=C(NCc1ccco1)c1cc2ccccc2c(=O)o1 | . | 11 | -13 | 1 | .
Cc1ccc(CN2CC(C(=O)Nc3cc(C)ccn3)CC2=O)cc1 (configuration not stated) | 72* | 22 | -8 | 4 | ? | esBAF Ring1 qPCR=0.58;Fgf4 repress=0.44*;Bmi1 derepress=3.5;A549 cytotox=3;HepG2 tox SP=-21;HEK293 tox SP=-9
O=C(CCN1CCCCC1)NCC[C@H]1CC[C@H](NC(=O)Nc2ccc(Cl)cc2)[C@H](CO)O1 | 6 | . | . | . | .
O=C(Nc1ccccn1)c1ccc(Cl)c(S(=O)(=O)N2CCCCCC2)c1 | 83* | 68 | 28 | 20 | -3
C[C@H](CO)N1C[C@H](C)[C@H](CN(C)S(=O)(=O)c2ccc(F)cc2)Oc2ncc(/C=C/c3ccccc3)cc2C1=O | -3 | . | . | . | .
CCN(c1ccccc1)S(=O)(=O)c1ccc(NC(=O)c2nc(S(C)(=O)=O)ncc2Cl)cc1 | -93 | -99 | 14 | -2 | .
CC1CCc2sc(C(=O)NC3CCCCC3)cc2C1 (configuration not stated) | 75* | . | . | . | 54* | esBAF Ring1 qPCR=1.3;Fgf4 repress=0.93;Bmi1 derepress=1.4;A549 cytotox=-6;HepG2 tox SP=-17;HEK293 tox SP=-9
C(=NN=Cc1c[nH]c2ccccc12)c1c[nH]c2ccccc12 | 74* | . | . | . | 46* | esBAF Ring1 qPCR=1.2;Fgf4 repress=0.96;Bmi1 derepress=1.6;A549 cytotox=0;HepG2 tox SP=-26;HEK293 tox SP=-3
Cc1ccc(NC(=O)CSc2nnc3ccccn23)c(Cl)c1 | 66* | . | . | . | 1
O=C1C(=C2CCc3ccccc32)Cc2ccccc21 | 71* | . | . | . | 5 | esBAF Ring1 qPCR=1.2;Fgf4 repress=1.1;Bmi1 derepress=1.5;A549 cytotox=-3;HepG2 tox SP=22;HEK293 tox SP=-3
CCCc1cc(=O)[nH]c(SCc2nc3ccccc3s2)n1 | 14 | -5 | 62* | 19 | -1
COc1ccc(Cl)cc1C(=O)NNC(=O)c1cccs1 | 55* | 38 | . | . | 0 | esBAF Ring1 qPCR=1.3;Fgf4 repress=0.96;Bmi1 derepress=1.4;A549 cytotox=-3;HepG2 tox SP=-35;HEK293 tox SP=-15
COc1ccc(S(=O)(=O)N2C[C@H](O)COC[C@@H]3O[C@@H](CC(=O)NCCCN4CCOCC4)CC[C@H]32)cc1 | -4 | . | . | . | .
C[C@@H]1CN([C@H](C)CO)C(=O)c2cc(C#CC3CCCC3)cnc2O[C@@H]1CN(C)C(=O)Cc1ccccn1 | 1 | . | . | . | .
O=C1C(=NO)CCCc2ccccc21 | 14 | 8 | . | . | -2
